In PubChem BioAssay (NCI):
The panel holds about 83,000 compounds, 20% with a hit somewhere; the sample as a whole holds those more often.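 Assay: single dose, 48 h. Readout: percent growth (0 = no net growth; negative = cell death). Active: <10.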 A number with no mark means an inactive call. The source made the active and inactive calls.

Legend:
Assay in all cases: NCI-60 one-dose screen, 48 h (100 = growth as untreated, 0 = no growth, -100 = all killed)
Conditions in all cases: 10 µM unless noted
[1] = system: NCI-H23 lung
[2] = system: NCI-H226 lung
[3] = system: NCI-H322M lung
[4] = system: NCI-H460 lung
[5] = system: HOP-92 NSCLC
[6] = system: NCI-H522 lung
[7] = system: A549/ATCC NSCLC
[8] = system: 786-0 renal
[9] = system: DU-145 prostate
[10] = system: K-562 leukemia
[11] = system: MALME-3M melanoma
[12] = system: MDA-MB-231 breast
[13] = system: RXF 393 renal
[14] = system: SF-268 CNS
[15] = system: SF-295 CNS
[16] = system: SF-539 CNS
[17] = system: UACC-257 melanoma
[18] = system: M14 melanoma
[19] = system: COLO 205 colon
[20] = system: HOP-62 NSCLC

Row | SMILES | growth [1] | growth [2] [%] | growth [3] | growth [4] | growth [5] | growth [6] | growth [7] [%] | growth [8] | growth [9] | growth [10] | growth [11] | growth [12] | growth [13] | growth [14] | growth [15] | growth [16] | growth [17] | growth [18] | growth [19] | growth [20]
1 | Cc1cc(N(CCCNc2ccnc3cc(Cl)ccc23)Cc2ccco2)nc(N2CCN(C)CC2)n1 | 66% | 88.3 | 64.2% | 28.4% | 79.9% | 82.1% | 45 | 59% | 55.6% | 12.9% | -49.6% (active) | 14.4% | 35.9% | 56.1% | 57.1% | -62.9% (active) | -63.2% (active) | -82.5% (active) |  | 
2 | CCSc1ncnc2c1ncn2C1OC(CO)C(O)C1O (stereo unspecified) | 24.6% | 62.9 | 42.6% | 14.9% | 33% | 19.5% | 14.6 | 24.1% | 22.7% | 15.9% | 53.5% | 64.4% | 36.7% | 19.4% | 31.4% | 25.3% | 59.6% | 29.6% | 20.8% | 
3 | C=C1C(=O)O[C@H]2[C@H]1CC/C(COC(=O)NCc1c[nH]c3ccccc13)=C\CC[C@@]1(C)O[C@@H]21 | 68.3% | 88.8 | 84.5% | 74.7% | 107% | -35.2% (active) | 82.5 | 44.6% | 29.2% | 12.7% | 52.7% | 42% | 17.5% | 70.8% | 94.6% | 7.38% (active) | 75.2% | 48.7% | -20.4% (active) | 
4 | Cc1cc(Nc2ccc(F)cc2)nc(N2CCN(c3ccnc4cc(Cl)ccc34)CC2)n1 | 28.9% | 57.5 | 46.8% |  | -7.85% (active) | 17.4% | 29.8 | 23.5% | 35% | 6.26% (active) | 12.7% | 37.9% | 38.9% | 36.2% |  | 14% | 38.3% | 12.9% | -68% (active) | 59.8%
5 | NCCNc1nc(-c2ccccc2)nc2nc(-c3ccccc3)oc12 | 90.6% | 86.1 | 104% | 98.4% | 55.1% | 105% | 93.6 | 81% | 98.2% | 24.2% | 102% | 92.8% | 85.9% | 73.3% | 101% | 90.4% | 111% | 97.8% | 87.4% | 
6 | COc1ccc2c(c1)C(Br)=C(CCO)C2c1ccccc1 (stereo unspecified) | 95% | 100 | 15.8% | 9.69% (active) | 35.5% | 96.8% | 25.1 | 85.4% | -10.3% (active) | 122% | 90.6% | 56.3% | 20% | 84.3% | 1.56% (active) | 63.7% | 77.6% | 89% | 48.2% | 
7 | Cc1cc(Cl)nc(N(CCNc2ccnc3cc(Cl)ccc23)Cc2ccco2)n1 | 45.6% | 70.3 | 70.6% | 31.7% | 57% | 53.2% |  | -9.46% (active) | 52.2% | 16.2% | 81.3% | 19.3% | -15.7% (active) | 66.7% | 59.4% | -41.6% (active) | 115% | 55.3% | 50.9% | 
8 | Cn1cc(-c2csc(-c3cn(CCN)c4ccc(Br)cc34)n2)c2cccnc21 | 78.4% | 85.1 | 75.3% | 16.4% | 45.9% | 90.6% | 37.5 | 73.1% | 58.5% | 18.1% | 97.5% | 62.4% | 75.6% | 78.4% | 100% | 82.5% | 92.8% | 86.1% | -5.13% (active) | 
9 | CCC(c1ccc(OC)cc1)C(CC)c1ccc(O)c(CN2CCCCC2)c1 (stereo unspecified) | 63.5% | 70 | 70.7% |  | 52.2% | 72.3% | 84 | 59.5% | 86.6% | 15.4% | 28.1% | 77.6% | 53.7% | 86.1% | 78.9% | 69.3% |  | 44.3% | -12.9% (active) | 95.5%
10 | COc1cc2c(cc1OC)C(=O)/C(=C/c1cc(-c3ccc4c(c3)OCO4)n[nH]1)C2 | 22.4% | 47.1 | -5.69% (active) |  | -4.09% (active) | -63.6% (active) | 27.8 | -89.8% (active) | 1.19% (active) | -41.5% (active) | 43.7% | 24.6% | -39.8% (active) | -53.4% (active) |  | -80.9% (active) | 77.1% | 5.68% (active) | 7.58% (active) | -52.5% (active)
11 | CCCCCCCN(CCCCCCC)C(=N)c1ccnc2ccccc12 | 0.856% (active) | 39.3 | -2.85% (active) | -83.9% (active) | -4.56% (active) | -46.7% (active) |  | -93.6% (active) | 1.08% (active) | -14.9% (active) | -76.2% (active) | -71.3% (active) | -76% (active) | 33% | -78.3% (active) | -82% (active) | -69.4% (active) | -64% (active) | -72.9% (active) | 
12 | Nc1c(C(=O)Nc2cccc(Br)c2)sc2nc3c(cc12)C(=O)CCC3 | 34% | 75.1 | 64.7% |  | 79.3% | -20% (active) | 24.4 | 51.8% | 1.18% (active) | 13.7% | 16.6% | 38.5% | -1.14% (active) | 62.6% |  | 25.5% | 68% | 35.7% | -11.2% (active) | 40.4%
